Some targets named below: RELARELA (p65 homodimer) (Homo sapiens, UniProt Q04206 1-307); p50p50 homodimer (Homo sapiens, UniProt P19838 7-356); RELB subunit;p50 subunit (Homo sapiens;Homo sapiens, UniProt Q01201;P19838 120-401;7-356).
Common to all, as to assay: protein binding microarray; high values mean tight binding
Conditions in all cases: dsDNA, one strand shown

In a further experiment the target is T1, p52p52 homodimer (Homo sapiens, UniProt Q00653 4-332).
T1 sequence: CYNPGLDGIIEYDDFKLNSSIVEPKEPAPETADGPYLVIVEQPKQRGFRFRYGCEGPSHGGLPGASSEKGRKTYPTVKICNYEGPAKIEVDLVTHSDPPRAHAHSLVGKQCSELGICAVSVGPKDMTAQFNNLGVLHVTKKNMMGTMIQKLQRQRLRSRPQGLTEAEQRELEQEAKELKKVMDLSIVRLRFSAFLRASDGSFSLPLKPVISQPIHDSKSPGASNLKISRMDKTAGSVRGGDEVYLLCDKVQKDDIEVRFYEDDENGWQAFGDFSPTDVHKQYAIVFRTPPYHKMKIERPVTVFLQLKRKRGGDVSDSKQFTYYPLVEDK

Experiment [1] has as its target RELA (p65) subunit of heterodimer;p50 subunit (Homo sapiens;Homo sapiens, UniProt Q04206;P19838 1-307;7-356).
In experiment [2] the target is RELA (p65) subunit of heterodimer;p52 subunit (Homo sapiens;Homo sapiens, UniProt Q04206;Q00653 1-307;4-332).
A further experiment deals with T2, RELB subunit;p52 subunit (Homo sapiens;Homo sapiens, UniProt Q01201;Q00653 120-401;4-332).
T2 sequence 1: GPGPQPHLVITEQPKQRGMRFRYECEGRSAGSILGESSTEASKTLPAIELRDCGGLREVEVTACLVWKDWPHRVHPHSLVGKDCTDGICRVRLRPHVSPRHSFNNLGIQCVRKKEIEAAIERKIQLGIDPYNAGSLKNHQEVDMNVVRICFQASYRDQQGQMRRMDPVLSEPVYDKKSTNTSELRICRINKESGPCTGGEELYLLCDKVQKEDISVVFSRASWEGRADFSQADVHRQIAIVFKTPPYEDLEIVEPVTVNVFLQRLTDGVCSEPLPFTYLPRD
T2 sequence 2: T1 sequence

Experiment [3] has as its target C-Rel subunit;p50 subunit (Homo sapiens;Homo sapiens, UniProt Q04864;P19838 1-285;7-356).
The target in experiment [4] is T3, C-Rel subunit;p52 subunit (Homo sapiens;Homo sapiens, UniProt Q04864;Q00653 1-285;4-332).
T3 sequence 1: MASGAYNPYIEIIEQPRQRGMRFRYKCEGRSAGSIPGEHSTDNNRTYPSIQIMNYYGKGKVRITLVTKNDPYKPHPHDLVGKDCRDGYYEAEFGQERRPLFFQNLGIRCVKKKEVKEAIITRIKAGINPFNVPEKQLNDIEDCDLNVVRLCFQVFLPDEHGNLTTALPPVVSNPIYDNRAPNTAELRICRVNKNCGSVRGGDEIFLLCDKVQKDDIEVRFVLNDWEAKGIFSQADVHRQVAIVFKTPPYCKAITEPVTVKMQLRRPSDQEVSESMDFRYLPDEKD
T3 sequence 2: T1 sequence

Chain of RELA (p65) subunit of heterodimer;p50 subunit (Q04206 1-307, chain 1 of 2): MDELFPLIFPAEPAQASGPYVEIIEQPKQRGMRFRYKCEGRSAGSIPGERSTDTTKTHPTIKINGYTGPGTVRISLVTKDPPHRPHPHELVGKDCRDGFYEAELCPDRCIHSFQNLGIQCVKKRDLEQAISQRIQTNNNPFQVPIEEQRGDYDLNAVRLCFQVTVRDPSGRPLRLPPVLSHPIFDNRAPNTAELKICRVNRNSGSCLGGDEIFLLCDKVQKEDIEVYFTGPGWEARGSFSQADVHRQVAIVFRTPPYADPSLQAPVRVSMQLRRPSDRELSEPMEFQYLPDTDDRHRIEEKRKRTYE
Chain of RELA (p65) subunit of heterodimer;p50 subunit (P19838 7-356, chain 2 of 2): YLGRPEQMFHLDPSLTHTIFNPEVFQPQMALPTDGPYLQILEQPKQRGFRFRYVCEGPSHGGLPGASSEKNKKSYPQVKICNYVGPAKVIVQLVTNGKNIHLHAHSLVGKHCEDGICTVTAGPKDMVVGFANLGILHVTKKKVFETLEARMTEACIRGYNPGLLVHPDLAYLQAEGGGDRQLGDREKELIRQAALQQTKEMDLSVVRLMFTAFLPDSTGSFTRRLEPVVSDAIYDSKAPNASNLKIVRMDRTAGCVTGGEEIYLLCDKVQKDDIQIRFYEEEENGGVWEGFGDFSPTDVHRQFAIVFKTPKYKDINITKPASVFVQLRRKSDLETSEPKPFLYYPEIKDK
Chain of RELARELA (p65 homodimer) (Q04206 1-307): as the sequence (Q04206 1-307, chain 1 of 2) above
Chain of p50p50 homodimer (P19838 7-356): as the sequence (P19838 7-356, chain 2 of 2) above

As to GGAGTGGCCCT, the binding signal was -0.154 z-score in the experiment with RELARELA (p65 homodimer); -1.1 z-score in the experiment with p50p50 homodimer; -0.562 z-score with p52p52 homodimer; -0.155 z-score in experiment [1]; -0.329 z-score in experiment [2]; -0.631 z-score with RELB subunit;p50 subunit. The binding signal in the experiment with RELB subunit;p52 subunit was -0.334 z-score; in experiment [3], -0.305 z-score; in experiment [4] it was -0.0519 z-score.
As to CAAAGTACCCC, the binding signal with RELARELA (p65 homodimer) was determined as 0.144 z-score; with p50p50 homodimer, 0.83 z-score; in the experiment with p52p52 homodimer, 0.509 z-score; in [1], 0.648 z-score; in experiment [2], 0.795 z-score; with RELB subunit;p50 subunit, 1.07 z-score. The values for the binding signal (with RELB subunit;p52 subunit; in experiment [3]; in [4]) were 1.19 z-score, 0.721 z-score and 0.588 z-score, respectively.
As to GAGGAGCCCCC, the binding signal in the experiment with RELARELA (p65 homodimer) is -0.939 z-score; in the experiment with p50p50 homodimer, 1.04 z-score; in the experiment with p52p52 homodimer, 0.368 z-score; in experiment [1], 0.44 z-score; in experiment [2], 0.25 z-score; with RELB subunit;p50 subunit it was 0.656 z-score. The binding signal amounted to 0.61 z-score in the experiment with RELB subunit;p52 subunit, 0.625 z-score in [3] and 0.222 z-score in experiment [4].
As to AAAAACCTCCC, the binding signal with RELARELA (p65 homodimer) was 0.0581 z-score; in the experiment with p50p50 homodimer, 0.2 z-score; with p52p52 homodimer, -0.135 z-score; in experiment [1], 0.166 z-score; in experiment [2], -0.13 z-score; in the experiment with RELB subunit;p50 subunit, 0.0831 z-score. Further, the binding signal with RELB subunit;p52 subunit was determined as 0.117 z-score; in experiment [3] it was 0.28 z-score; in [4], 0.0846 z-score.
In the case of CAAGTAATCCC, the binding signal with RELARELA (p65 homodimer) is -0.158 z-score; in the experiment with p50p50 homodimer, -0.156 z-score; with p52p52 homodimer, -0.0587 z-score; in experiment [1], -0.365 z-score; in experiment [2], -0.426 z-score; with RELB subunit;p50 subunit, -0.117 z-score. In addition, the binding signal was -0.123 z-score with RELB subunit;p52 subunit, 0.0809 z-score in [3] and -0.302 z-score in experiment [4].
For the sequence CAGAGTATCCT, the binding signal was -0.548 z-score in the experiment with RELARELA (p65 homodimer); -1.79 z-score with p50p50 homodimer; -0.651 z-score with p52p52 homodimer; -0.987 z-score in experiment [1]; -1 z-score in experiment [2]; -1.11 z-score in the experiment with RELB subunit;p50 subunit. For the same sequence, the binding signal with RELB subunit;p52 subunit was -0.991 z-score; in [3] it was -1.45 z-score; in experiment [4] it was -1 z-score.
In the case of AGGATCACCCT, the binding signal was -0.477 z-score with RELARELA (p65 homodimer); -0.136 z-score in the experiment with p50p50 homodimer; -0.277 z-score in the experiment with p52p52 homodimer; -0.316 z-score in [1]; -0.525 z-score in experiment [2]; -0.14 z-score with RELB subunit;p50 subunit. Moreover, the figures for the binding signal (in the experiment with RELB subunit;p52 subunit; in [3]; in experiment [4]) were -0.242 z-score, -0.558 z-score and -0.421 z-score, respectively.
Regarding CAAAAGTTCCC, the binding signal worked out at 1.7 z-score with RELARELA (p65 homodimer); 0.79 z-score with p50p50 homodimer; 0.496 z-score with p52p52 homodimer; 0.839 z-score in [1]; 0.661 z-score in experiment [2]; 0.674 z-score with RELB subunit;p50 subunit. Further, the binding signal with RELB subunit;p52 subunit was 0.512 z-score; in experiment [3], 0.746 z-score; in [4], 0.598 z-score.
As to GGGGGAACCCC, the binding signal with RELARELA (p65 homodimer) worked out at 2.66 z-score; with p50p50 homodimer it was 1.15 z-score; with p52p52 homodimer, 3.25 z-score; in experiment [1] it was 2.25 z-score; in [2] it was 3.23 z-score; in the experiment with RELB subunit;p50 subunit it was 2.62 z-score. Besides, the binding signal in the experiment with RELB subunit;p52 subunit is 2.86 z-score; in [3], 2.58 z-score; in experiment [4], 3.54 z-score.
Take GGAATGGTCCT: the binding signal in the experiment with RELARELA (p65 homodimer) was 0.313 z-score; in the experiment with p50p50 homodimer it was -1.37 z-score; with p52p52 homodimer it was -0.493 z-score; in [1], -0.849 z-score; in experiment [2] it was -0.627 z-score; with RELB subunit;p50 subunit it was -0.903 z-score. Also, the figures for the binding signal (in the experiment with RELB subunit;p52 subunit; in experiment [3]; in [4]) were -0.612 z-score, -0.89 z-score and -0.524 z-score, respectively.
Consider CGGTTCATCCT, for which the binding signal was -0.997 z-score with RELARELA (p65 homodimer); -1.12 z-score in the experiment with p50p50 homodimer; -0.513 z-score with p52p52 homodimer; -0.88 z-score in [1]; -0.9 z-score in experiment [2]; -0.96 z-score in the experiment with RELB subunit;p50 subunit. Also, the figures for the binding signal (in the experiment with RELB subunit;p52 subunit; in experiment [3]; in [4]) were -0.765 z-score, -1.41 z-score and -1.01 z-score, respectively.
Regarding GAAGGGACCCC, the binding signal with RELARELA (p65 homodimer) was -0.812 z-score; in the experiment with p50p50 homodimer, 0.244 z-score; with p52p52 homodimer it was 0.629 z-score; in [1], -0.173 z-score; in [2], 0.512 z-score; with RELB subunit;p50 subunit, 0.268 z-score. In addition, the binding signal with RELB subunit;p52 subunit is 0.639 z-score; in experiment [3], -0.159 z-score; in experiment [4] it was 0.296 z-score.
With GGAATGATCCC, the binding signal with RELARELA (p65 homodimer) was -0.0862 z-score; in the experiment with p50p50 homodimer, -0.737 z-score; in the experiment with p52p52 homodimer, -0.387 z-score; in experiment [1], -0.382 z-score; in experiment [2], -0.396 z-score; with RELB subunit;p50 subunit, -0.763 z-score. In addition, the binding signal in the experiment with RELB subunit;p52 subunit is -0.764 z-score; in [3], -0.432 z-score; in experiment [4] it was -0.264 z-score.
In the case of GGAGGATCCCC, the binding signal with RELARELA (p65 homodimer) came out at 0.374 z-score; with p50p50 homodimer, 1.03 z-score; in the experiment with p52p52 homodimer, 1.19 z-score; in experiment [1], 1.54 z-score; in [2] it was 1.22 z-score; with RELB subunit;p50 subunit it was 1.27 z-score. The binding signal was determined as 0.916 z-score with RELB subunit;p52 subunit, 1.15 z-score in [3] and 0.899 z-score in [4].
On to CGAGATACCCC, for which the binding signal was -0.193 z-score with RELARELA (p65 homodimer); 0.305 z-score with p50p50 homodimer; 0.114 z-score in the experiment with p52p52 homodimer; 0.439 z-score in [1]; 0.228 z-score in [2]; 0.539 z-score in the experiment with RELB subunit;p50 subunit. For the same sequence, the binding signal came out at 0.921 z-score with RELB subunit;p52 subunit, 0.515 z-score in [3] and 0.344 z-score in experiment [4].

The record behind these values is publication PMC3218832.
